Laboratory results taken from the supplement of paper PMC4723716.
± gives the uncertainty stated by the source. In all, about 9,900 compounds were measured (“viability index relative to DMSO control”: median about 1, lowest 2% from about 0.85 on). For the sample, the lowest values were picked, then their nearest neighbours and some compounds at random.

Test system: Plasmodium falciparum NF54 stage V gametocytes
Test: viability index relative to DMSO control (fraction); higher = less gametocyte killing
Settings: 2.5 µM, incubation time: 72 h
Method in brief: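 P. falciparum NF54 stage V gametocytes in serum-free screening medium (0.75% gametocytemia, 1.25% hematocrit, 10 µl) were incubated with compound at 2.5 µM in 1,536-well plates for 72 hr at 37°C under low oxygen. Then 3 µl of 2.5 µM MitoTracker Red CMXRos plus 0.13% saponin was added for one to two hours. One field per well was imaged, 20–70 µm2 red particles were counted, and the viability index was the count divided by the plate mean of DMSO wells.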

[1] = library set: Broad Institute DOS
[2] = library set: Broad Institute Blood Stage

SMILES	viability index [1]	viability index [2]
COc1ccc2c(c1)n(C)c1[C@H](CO)N(C[C@]3(CCN(C)CC3)c21)C(=O)c1ccc(F)cc1	1.05 ± 0.018	
C[C@H](CO)N1C[C@H](C)[C@@H](CN(C)C(=O)Nc2ccc(C(F)(F)F)cc2)Oc2ccc(NS(=O)(=O)c3ccc(Cl)cc3)cc2CC1=O	0.917 ± 0.088	
CC(C)CC#Cc1ccc([C@H]2[C@@H](CO)N3CCCCN(C(=O)Nc4ccccc4)C[C@@H]23)cc1	1.02 ± 0.057	
O=C(NCC[C@@H]1CC[C@@H](NS(=O)(=O)Cc2ccccc2)[C@@H](CO)O1)C1CCCCC1	0.968 ± 0.15	
COc1ccc(S(=O)(=O)N(C)C[C@@H]2Oc3c(NC(=O)c4nc5ccccc5s4)cccc3C(=O)N([C@H](C)CO)C[C@@H]2C)cc1	0.951 ± 0.047	
COc1ccc(C(=O)Nc2ccc3c(c2)C(=O)N(C)[C@@H]2CC[C@@H](CC(=O)NCC4CC4)O[C@@H]2CO3)cc1	1.03 ± 0.11	
CC(C)(C)S(=O)N1Cc2cc(C(=O)N3CCN(Cc4ccccc4)CC3)nc(-c3cccc(-c4cc5ccccc5o4)c3)c2[C@H]1CCO (stereo partly drawn)	0.7362 ± 0.0068	
O=C(N[C@@H]1CC[C@H](CC(=O)N2CCOCC2)O[C@H]1CO)c1cccc(F)c1	1.07 ± 0.062	
COc1cccc(C#Cc2ccc3c(c2)O[C@@H](CN(C)C(=O)CN2CCOCC2)[C@@H](C)CN([C@H](C)CO)S3(=O)=O)c1	0.966 ± 0.13	
OC[C@@H]1[C@H](c2ccc(C3=CCCC3)cc2)[C@H]2CN(Cc3ccncc3)CCCCN12	1.05 ± 0.068	
O=C(C[C@H]1CC[C@@H]2[C@H](COC[C@H](O)CN2Cc2ccc3c(c2)OCO3)O1)N1CCCCC1	1.01 ± 0.072	
CN(C)C(=O)c1cccc(-c2ccc3c(c2)[C@@H]2[C@@H](CCN2C(=O)Cc2ccccc2)[C@H](CO)N3)c1	0.991 ± 0.022	
COc1ccc(NC(=O)N2C[C@@H]3[C@H](c4ccccc42)[C@H](CO)N3Cc2ccccn2)cc1	0.993 ± 0.11	
O=C(C1CCCCC1)N1[C@H](CO)[C@@H](c2ccccc2)C12CN(Cc1cccc(Cl)c1)C2		0.748 ± 0.048
Cc1ccc(-c2ccccc2[C@H]2[C@@H](C#N)N(c3ncc(-c4ccccc4)s3)[C@H]2CO)cc1	0.985 ± 0.14	
Fc1cccc(-c2ccc([C@@H]3[C@@H]4CN(Cc5cncnc5)C[C@H]3N4)cc2)c1	1.04 ± 0.06	
CN(C)C(=O)c1cccc(-c2ccc3c(c2)[C@H]2[C@H](CCN2C(=O)Cc2ccccc2)[C@H](CO)N3)c1	1.03 ± 0.03	
O=C(CN1CCOCC1)N1[C@H](CO)[C@H]2c3ccccc3NC[C@H]21	1 ± 0.088	
COc1ccccc1NC(=O)N1C[C@@H](O)COC[C@H]2O[C@H](CC(=O)N3CCC(Cc4ccccc4)CC3)CC[C@@H]21	1 ± 0.15	
CC(C)C#Cc1ccc([C@@H]2[C@@H](CO)N3C(=O)CN(C(=O)Cc4ccccc4)C[C@@H]23)cc1	1.07 ± 0.047	
O=C(C1CCOCC1)N1[C@@H](CO)[C@@H](c2ccccc2)C12CN(Cc1cccc(Cl)c1)C2	1.103 ± 0.0018	
O=C(C[C@@H]1CC[C@H]2NC[C@@H](O)COC[C@@H]2O1)Nc1ccc(-c2ccccc2)cc1	0.826 ± 0.077	
C[C@@H]1CN([C@@H](C)CO)C(=O)c2ccccc2-c2ccccc2CO[C@@H]1CN(C)C(=O)Nc1ccc(-c2ccccc2)cc1	0.977 ± 0.016	
CCS(=O)(=O)N1CC[C@@]2(CC1)CN([C@@H](CO)c1c2c2ccc(OC)cc2n1C)C(=O)c1cccc(F)c1	1.02 ± 0.079	
C[C@@H]1CN([C@@H](C)CO)S(=O)(=O)c2ccc(C#Cc3cccc(F)c3)cc2O[C@H]1CN(C)S(=O)(=O)c1cn(C)cn1	0.9366 ± 0.0027	
COc1ccc2c3c([nH]c2c1)[C@@H](CO)N(C[C@]31CN(CC2CC2)C1)C(=O)CN(C)C	0.939 ± 0.018	

SMILES	viability index [1]	viability index [2]
C[C@@H]1CCCCO[C@@H](CN(C)C(=O)Nc2cccc3ccccc23)[C@H](C)CN([C@@H](C)CO)C(=O)c2cc(NC(=O)CCC(F)(F)F)ccc2O1	1 ± 0.061	
COc1ccc(S(=O)(=O)Nc2ccc3c(c2)C(=O)N([C@@H](C)CO)C[C@H](C)[C@H](CN(C)S(=O)(=O)c2ccc(Cl)cc2)OCCCC[C@@H](C)O3)cc1	0.953 ± 0.064	
O=C(NC[C@@H]1[C@@H](c2ccccc2)[C@H](CO)N1Cc1ccccn1)C1CCCC1	1.05 ± 0.068	
COc1ccc(C(=O)Nc2ccc3c(c2)C(=O)N(C)[C@@H]2CC[C@@H](CC(=O)NCC4CC4)O[C@H]2CO3)cc1	0.932 ± 0.15	
CO[C@@H]1CN(C)C(=O)c2cc(NC(=O)Nc3cccc(Cl)c3)ccc2OC[C@H](C)N(C(=O)Nc2c(C)noc2C)C[C@H]1C	1.07 ± 0.019	
Cc1ccc(S(=O)(=O)N2CC[C@@H]3[C@@H](CO)Nc4ccc(-c5cccc(C(=O)N(C)C)c5)cc4[C@@H]32)cc1	0.837 ± 0.012	
COc1ccc2c3c([nH]c2c1)[C@H](CO)N(Cc1ccc(Cl)cc1)C[C@]31CN(C1)S(C)(=O)=O	0.931 ± 0.066	
N#C[C@@H]1[C@H](c2ccc(-c3cccc(F)c3)cc2)[C@H](CO)N1C(=O)NC1CCCC1	0.743 ± 0.059	
O=C(C[C@H]1CC[C@H]2[C@@H](COC[C@@H](O)CN2Cc2nccs2)O1)NCc1ccccc1Cl	1.1 ± 0.03	
COC(=O)C[C@H]1C[C@H]2c3cc(N)ccc3O[C@H]2[C@H](CO)O1	1.05 ± 0.0071	
C/C=C/c1ccc([C@@H]2[C@@H](CO)N3C(=O)CN(S(=O)(=O)c4ccccc4)C[C@@H]23)cc1	0.777 ± 0.16	
COc1ccc2c3c([C@H](CO)N(C[C@]33CN(Cc4ccccc4F)C3)C(=O)Nc3ccc(F)cc3)n(C)c2c1	1 ± 0.091	
Cc1ccc(S(=O)(=O)Nc2ccc3c(c2)C(=O)N([C@@H](C)CO)C[C@@H](C)[C@@H](CN(C)Cc2ccc(C(F)(F)F)cc2)O3)cc1	1.04 ± 0.07	
C[C@@H]1CN([C@@H](C)CO)C(=O)c2c(c3ccccc3n2C)-c2ccccc2CO[C@H]1CN(C)C(=O)Nc1ccccc1C(F)(F)F	0.805 ± 0.084	
CCS(=O)(=O)N1CC[C@@]2(CC1)CN([C@@H](CO)c1[nH]c3cc(OC)ccc3c21)S(=O)(=O)c1ccc(C)cc1	0.934 ± 0.052	
Cc1ccc(OC(=O)N(C)C[C@@H]2OCc3ccccc3-c3ccccc3C(=O)N([C@@H](C)CO)C[C@H]2C)cc1	0.88 ± 0.0063	
CCS(=O)(=O)N1CC[C@@]2(CC1)CN([C@H](CO)c1[nH]c3cc(OC)ccc3c21)S(=O)(=O)c1ccc(C)cc1	1 ± 0.046	
COc1ccc(S(=O)(=O)Nc2ccc3c(c2)CC(=O)N([C@@H](C)CO)C[C@@H](C)[C@@H](CN(C)Cc2ccc(C(=O)Nc4ccccc4N)cc2)O3)cc1	0.844 ± 0.012	
COc1cccc(C#Cc2ccc([C@H]3[C@@H](CO)N4C(=O)CN(C(=O)Cc5ccccc5)C[C@H]34)cc2)c1		0.778 ± 0.047
C[C@H](CO)N1C[C@H](C)[C@@H](CN(C)C(=O)C2CCCCC2)Oc2ncc(/C=C/c3ccccc3)cc2C1=O		0.735 ± 0.028
COc1ccccc1CN1CC[C@@H]2[C@H]1c1cc(C3=CCCCC3)ccc1N[C@@H]2CO	0.8126 ± 0.0046	
CO[C@@H]1CN(C)C(=O)c2ccc(NC(=O)C3CC3)cc2OC[C@@H](C)N(C(C)=O)C[C@@H]1C	1.02 ± 0.042	
C[C@H]1CN([C@@H](C)CO)C(=O)Cc2cc(N(C)C)ccc2O[C@@H]1CN(C)C(=O)NC1CCCCC1	0.883 ± 0.058	
CN(C)CC(=O)N1C[C@@H]2N[C@H](C1)[C@@H]2c1ccc(C2=CCCCC2)cc1	0.898 ± 0.013	
CN(C)C(=O)c1cccc(-c2ccc3c(c2)[C@H]2[C@H](CCN2Cc2nccs2)[C@H](CO)N3)c1	0.818 ± 0.014	
CC(C)(C)[S@](=O)N1Cc2cc(C(=O)NCCc3ccncc3)nc(-c3cccc(-c4cccc(C#N)c4)c3)c2[C@@H]1CCO	1.08 ± 0.081	

SMILES	viability index [1]	viability index [2]
COc1ccc2c3c([nH]c2c1)[C@H](CO)N(Cc1ccncc1)C[C@]31CN(C1)C(=O)CN(C)C	1.04 ± 0.071	
N#C[C@H]1[C@@H](c2ccc(-c3cccc(F)c3)cc2)[C@H](CO)N1C(=O)NC1CCCC1	1.055 ± 0.0015	
C[C@H](CO)N1C[C@H](C)[C@H](CN(C)Cc2ccc3c(c2)OCO3)Oc2ncc(-c3cccc(C(F)(F)F)c3)cc2C1=O	0.976 ± 0.025	
O=C(C[C@H]1CC[C@@H]2NC[C@H](O)COC[C@H]2O1)Nc1ccc(-c2ccccc2)cc1	1.0439 ± 3.9e-05	
O=C(C[C@@H]1CC[C@H]2NC[C@H](O)COC[C@@H]2O1)Nc1nccs1	1.04 ± 0.068	
O=C(C[C@@H]1C=C[C@@H](NC(=O)C2CCC2)[C@@H](CO)O1)NC1CCCCC1	1.16 ± 0.096	
COc1ccc(C#Cc2ccc3c(c2)O[C@@H](CN(C)C(=O)Nc2cccc(OC)c2)[C@@H](C)CN([C@@H](C)CO)S3(=O)=O)cc1		0.612 ± 0.071
CCCC(=O)Nc1ccc2c(c1)OC[C@H](C)N(CC1CCOCC1)C[C@@H](C)[C@H](OC)CN(C)C2=O	1.02 ± 0.039	
CCC(=O)N1C[C@]2(CCN(CC2)C(=O)Nc2ccccc2F)c2c([nH]c3cc(OC)ccc23)[C@@H]1CO	0.642 ± 0.081	
O=C(C[C@H]1CC[C@@H](NC(=O)Nc2ccc(C(F)(F)F)cc2)[C@H](CO)O1)NCc1cccc(F)c1	0.953 ± 0.14	
Cc1ccccc1S(=O)(=O)N1C[C@@H]2N[C@H](C1)[C@H]2c1ccc(/C=C/c2ccccc2)cc1	1 ± 0.048	
COc1cccc(S(=O)(=O)N(C)C[C@@H]2Oc3cc(Br)ccc3S(=O)(=O)N([C@@H](C)CO)C[C@@H]2C)c1	1.07 ± 0.041	
O=C(N[C@H]1CC[C@@H](CCn2cc(-c3ccccc3F)nn2)O[C@H]1CO)c1ccc2c(c1)OCO2	1.1 ± 0.06	
COc1ccc2c3c([C@@H](CO)N(C[C@]33CN(C3)C(=O)c3ccccc3F)C(=O)Nc3ccccc3F)n(C)c2c1	0.97 ± 0.053	
COc1ccc(NC(=O)N(C)C[C@H]2Oc3c(NC(=O)CCCCCC(=O)Nc4ccccc4N)cccc3C(=O)N([C@@H](C)CO)C[C@@H]2C)cc1	0.991 ± 0.081	
COc1ccc(S(=O)(=O)N(C)C[C@H]2OCCCC[C@H](C)Oc3ccc(NC(=O)Cc4ccccc4)cc3C(=O)N([C@@H](C)CO)C[C@H]2C)cc1	0.791 ± 0.031	
COc1cccc(S(=O)(=O)N2CCCCN3[C@@H](CO)[C@@H](c4ccc(C#CCC(C)C)cc4)[C@@H]3C2)c1	0.393 ± 0.021	
CCC(=O)N1CC(=O)N2[C@H](CO)[C@H](c3ccc(C#CCC(C)C)cc3)[C@H]2C1	0.956 ± 0.046	
COc1ccc2c3c([C@@H](CO)N(CC4CC4)C[C@]33CN(C3)C(=O)c3ccc4OCOc4c3)n(C)c2c1	1.02 ± 0.016	
C[C@@H]1CCn2nncc2COC[C@H]2CCCN2C1=O	1.04 ± 0.058	
COc1ccc2c3c([nH]c2c1)[C@@H](CO)N(Cc1ccc(Cl)cc1)C[C@]31CCN(Cc2nccs2)CC1	0.814 ± 0.015	
O=C(c1ccccc1)N1CC(=O)N2[C@H](C1)[C@@H](c1ccc(-c3ccccc3)cc1)[C@@H]2CO	0.829 ± 0.051	
C[C@@H]1CN([C@@H](C)CO)C(=O)c2cc(NC(=O)C3CC3)ccc2O[C@H]1CN(C)S(=O)(=O)c1ccccc1	0.9821 ± 0.0066	
C[C@@H]1CN([C@@H](C)CO)C(=O)c2cccc(NC(=O)C3CCOCC3)c2O[C@H]1CN(C)C(=O)Nc1cccc2ccccc12	0.966 ± 0.063	
